DT40 TDP1 CPT: qHTS for Inhibitors of human tyrosyl-DNA phosphodiesterase 1 (TDP1): qHTS in cells in presence of CPT; chicken DT40 Tdp1-/-;hTDP1 cells + 20 nM CPT, ATP luminescence, 48 h; 420,000 compounds, 12% hits; Potency, µM (highest dose often 46.2 µM), most hits filed as inhibitors; AID 686979, 2013; further: nearly all actives have a fitted effect of over 55% in size
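Cell growth measured by CellTiter-Glo luminescence after a minimum 48 h, 37 C compound exposure with 20 nM CPT in Tdp1-knockout DT40 cells stably expressing hTDP1, seeded 400/well; qHTS titration format.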
uPA generation: qHTS for Inhibitors of Cell Surface uPA Generation. Potency, µM (highest dose often 38.3 µM), hits mostly inhibitors. AID 540303, 2011. 330,000 compounds, 0.31% hits. cell surface uPA generation assay, qHTS; active means well fitted inhibition curve with a large enough effect; inconclusive means small, poorly fitted or top-dose-only effect; inactive means no such curve, though single readings can be large or run the other way; tested in mouse RAW 264.7 cells; further: nearly all actives have a fitted effect of over 55% in size
TDP1 inh: qHTS Assay for Inhibitors of Tyrosyl-DNA Phosphodiesterase (TDP1); Potency, µM (titrated, usually from 130 µM), hits mostly inhibitors; AID 485290, 2010; 350,000 compounds, 0.28% hits; recombinant TDP1, AlphaScreen DNA substrate cleavage; Tyrosyl-DNA phosphodiesterase 1 (Homo sapiens), Q9NUW8; further: nearly all actives have a fitted effect of over 40% in size
Target sequence (Q9NUW8 whole entry, looked up): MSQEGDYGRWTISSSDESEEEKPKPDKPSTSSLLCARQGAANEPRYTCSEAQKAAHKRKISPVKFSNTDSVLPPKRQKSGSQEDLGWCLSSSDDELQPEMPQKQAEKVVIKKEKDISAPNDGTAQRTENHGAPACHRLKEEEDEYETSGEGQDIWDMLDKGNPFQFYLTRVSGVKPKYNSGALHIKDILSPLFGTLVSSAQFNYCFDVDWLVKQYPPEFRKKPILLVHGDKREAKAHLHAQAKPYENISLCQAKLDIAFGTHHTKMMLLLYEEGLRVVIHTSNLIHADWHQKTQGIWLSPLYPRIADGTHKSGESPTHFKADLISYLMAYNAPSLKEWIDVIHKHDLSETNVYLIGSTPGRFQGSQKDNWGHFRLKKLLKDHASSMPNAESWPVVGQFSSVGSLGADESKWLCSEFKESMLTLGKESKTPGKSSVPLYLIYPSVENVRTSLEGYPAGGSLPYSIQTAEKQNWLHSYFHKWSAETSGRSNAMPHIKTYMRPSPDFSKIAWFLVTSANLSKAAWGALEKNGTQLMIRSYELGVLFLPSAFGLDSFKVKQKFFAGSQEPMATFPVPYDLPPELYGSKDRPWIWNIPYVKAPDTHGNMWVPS
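Recombinant human Tdp1 (E. coli-expressed, 1 nM final) preincubated with compounds 15 min at room temperature, then 5'-biotin/3'-phosphotyrosine-FITC DNA substrate (15 nM final) added for 5 min. AlphaScreen beads (10 ug/ml final) added 10 min; cleavage lowers signal.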
miR-21 act: qHTS Assay for Modulators of miRNAs and/orActivators of miR-21; HeLa miR-21 FLuc reporter, luciferase, 48 h; 340,000 tested, under 10 active; AID 2288, 2010; Potency, µM (doses to about 38.3 µM), most hits filed as activators;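 further: miR-21 action dims this reporter so a rising signal means less miR-21 action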
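HeLa cells endogenously expressing miR-21, stably carrying CMV-driven firefly luciferase with a downstream miR-21 binding site, 2000 cells/well. Titrations up to approximately 40 uM, 48 hours; luciferase luminescence read.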
DT40 TDP1 no CPT: qHTS for Inhibitors of human tyrosyl-DNA phosphodiesterase 1 (TDP1): qHTS in cells in absence of CPT; DT40 Tdp1-/- hTDP1 cells, no CPT, ATP luminescence, 48 h; Potency, µM (doses to about 46.2 µM), actives largely listed as inhibitors; 420,000 compounds, 15% hits; AID 686978, 2013; further: nearly all actives have a fitted effect of over 55% in size
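No-CPT arm: Tdp1-/-;hTDP1 DT40 cells (400/well) plus compounds, incubated ≥48 hr at 37 °C. Readout CellTiter-Glo luminescence.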
Large screens that a line does not name were inactive. Compounds with a hit are over-represented: about 16% of the library has one in this group of screens. Unless noted, the call rests on the fitted dose curve; in most records, active means well fitted curve in the direction sought with a large enough effect; inconclusive means small, poorly fitted or top-dose-only effect, or another doubt; inactive means no such curve, though single readings can be large; an effect the other way counts as inactive or inconclusive.

COC(=O)c1ccc(NC(=O)COc2ccc(N(C)S(=O)(=O)c3ccc(C)cc3)cc2)cc1	DT40 TDP1 CPT 16µM, DT40 TDP1 no CPT inconclusive (no result: miR-21 act)
O=C(/C=C/c1ccc([N+](=O)[O-])cc1)NCCc1ccccc1	DT40 TDP1 CPT inconclusive, DT40 TDP1 no CPT inconclusive
O=C(Nc1ccc(Br)cc1Cl)NC1CC1	none
O=C(CC(=O)c1cc(Cl)ccc1O)c1ccccc1	DT40 TDP1 CPT 2.3µM, DT40 TDP1 no CPT 4.6µM
CCc1ccc2oc(C(=O)NCC(c3ccc(Cl)cc3)N3CCOCC3)c(C)c2c1 (stereo unspecified)	DT40 TDP1 CPT 8.2µM, DT40 TDP1 no CPT 8.2µM (no result: uPA generation)
Cc1ccc2nc(/C=C/c3cccc(F)c3)ccc2c1	DT40 TDP1 no CPT inconclusive
CCN(CC)CCNC(=O)C(=O)NCC(c1cccnc1)N1CCN(c2ccc(F)cc2)CC1 (stereo unspecified)	DT40 TDP1 no CPT inconclusive (no result: uPA generation)
CCN(CC)C(=O)C1CCCN(c2ccc([N+](=O)[O-])cc2/C=N/NC(=O)c2cccc([N+](=O)[O-])c2)C1 (stereo unspecified)	DT40 TDP1 CPT 20.6µM, DT40 TDP1 no CPT inconclusive
O=C(N/N=C/c1ccccn1)c1cccc(S(=O)(=O)Nc2ccccc2Cl)c1	DT40 TDP1 CPT 16.4µM, DT40 TDP1 no CPT 16.4µM (no result: uPA generation)
CC1(C)CC(=O)C=C(c2n[nH]nc2C2CC2)C1	none (no result: uPA generation, TDP1 inh, miR-21 act)
CC(C)OC(=O)c1cc2c(ccn2C)n1CC(=O)N1CCC(Cc2ccccc2)CC1	DT40 TDP1 CPT inconclusive, DT40 TDP1 no CPT 21µM
COc1cc(C(=O)Nc2ccc(C)cc2)c2ccccc2n1	DT40 TDP1 CPT 0.82µM, DT40 TDP1 no CPT 0.73µM (no result: TDP1 inh)
Cc1ccc(O)c(C(=O)CC(=O)c2cccc(F)c2)c1	DT40 TDP1 CPT 2.3µM, DT40 TDP1 no CPT 2.6µM
O=C(Nc1ccccn1)c1ccc([N+](=O)[O-])o1	DT40 TDP1 CPT 16µM, uPA generation 7.1µM, DT40 TDP1 no CPT 16µM
c1ccc(Oc2nc3ccccc3n3cccc23)cc1	none
NC(=O)c1nsc(C(=O)N(CC(=O)NCc2ccccc2)c2ccc(F)cc2)c1N	none
CCn1c(C)c(C)c2cc(C(=O)N3CCN(c4ccccc4)CC3)ccc21	DT40 TDP1 CPT 18.4µM, DT40 TDP1 no CPT inconclusive
Cc1ccc(C(=O)OCC(=O)NNC(=O)c2ccc([N+](=O)[O-])cc2)o1	none (no result: TDP1 inh, miR-21 act)
COC(=O)c1cc2sccc2n1Cc1nc(-c2ccc(C)cc2)oc1C	none (no result: uPA generation)
COc1ccc(C2CC(=O)c3c([nH]c(C(=O)OC4CCCCCC4)c3C)C2)cc1 (stereo unspecified)	DT40 TDP1 CPT inconclusive, DT40 TDP1 no CPT inconclusive (no result: uPA generation)
CC1=CC(=C2C(=O)c3ccccc3C2=O)C=C(C)N1Cc1ccco1	DT40 TDP1 no CPT 21µM
CCOc1ccccc1C(=O)Oc1c(S(=O)(=O)c2ccc(C)cc2)c(C)nn1-c1ccccc1	DT40 TDP1 CPT 10µM, DT40 TDP1 no CPT 21µM (no result: uPA generation)
Cc1ccc(C(O)c2ncc(-c3ccccc3Cl)[nH]2)cc1 (stereo unspecified)	DT40 TDP1 no CPT inconclusive (no result: uPA generation, TDP1 inh, miR-21 act)
CCCNS(=O)(=O)c1ccc(NC(=O)c2cccnc2)cc1	DT40 TDP1 CPT inconclusive (no result: uPA generation)
O=C(NCc1ccco1)C1CC(c2ccc(C(F)(F)F)cc2)=NO1 (stereo unspecified)	DT40 TDP1 CPT 13µM, uPA generation inconclusive, DT40 TDP1 no CPT 12µM (no result: TDP1 inh, miR-21 act)
O=C(O/N=C1\CCCc2ccccc21)c1ccc(F)cc1	none
O=C(N/N=C/C(Cl)=C/c1ccc([N+](=O)[O-])cc1)C(=O)Nc1ccc(C(=O)O)cc1	DT40 TDP1 CPT 14.6µM, DT40 TDP1 no CPT 20.6µM
Cc1cc(C(=O)N2CCCC(N3CCN(c4cccc(C(F)(F)F)c4)CC3)C2)c(C)o1 (stereo unspecified)	DT40 TDP1 CPT 16µM, DT40 TDP1 no CPT 12µM
COc1ccc(Oc2nc3c(c(=O)n(C)c(=O)n3C)n2Cc2ccccc2)cc1	DT40 TDP1 CPT inconclusive
COc1ccccc1N1CCN(c2nc(C)nc3c2oc2ccccc23)CC1	DT40 TDP1 CPT 3.16µM, DT40 TDP1 no CPT 2.82µM (no result: uPA generation)
COc1ccc(N2CCN(C(CNS(=O)(=O)c3c(C)cc(C)cc3C)c3ccco3)CC2)cc1 (stereo unspecified)	DT40 TDP1 CPT inconclusive, DT40 TDP1 no CPT 26µM (no result: uPA generation)
CC(Oc1ccccc1)C(=O)Nc1ccc(S(=O)(=O)N2CCN(C)CC2)cc1 (stereo unspecified)	DT40 TDP1 CPT inconclusive (no result: TDP1 inh, miR-21 act)
CN(C)c1ccc(-n2cccc2/C=C/[N+](=O)[O-])cc1	DT40 TDP1 CPT 16µM, miR-21 act inconclusive, DT40 TDP1 no CPT 4.1µM
Cc1ccc(-c2nc3c(c(=O)[nH]c(=O)n3Cc3ccccc3)n2C)s1	none (no result: DT40 TDP1 CPT, uPA generation, DT40 TDP1 no CPT)
O=C(CSc1nnc2c(n1)[nH]c1ccccc12)Nc1ccc(N2CCOCC2)cc1	DT40 TDP1 CPT inconclusive, DT40 TDP1 no CPT inconclusive
Cc1cccc(CN2C(=O)c3ccccc3S(=O)(=O)c3ccc(C(=O)N4CCN(c5cc(C)ccc5C)CC4)cc32)c1	none (no result: uPA generation)
C/C(=N\NC(=S)Nc1cccc(C)c1)c1cccc(N)c1	DT40 TDP1 CPT 0.92µM, DT40 TDP1 no CPT 0.92µM
Cc1nc(N2CCc3ccccc3C2)[nH]c(=O)c1Cc1ccccc1	none
CC(C)(C)S(=O)(=O)/C(C#N)=C/c1sccc1C1OCCO1	DT40 TDP1 CPT inconclusive, DT40 TDP1 no CPT inconclusive

Screening data: PubChem BioAssay, National Center for Advancing Translational Sciences (NCATS)
